Rows were chosen to be rich in hits. Some 10% of all compounds tested hit in one or more screens of this group.
HP1b binding inh = blocks HP1-beta chromodomain binding to methylated histone tails. P83916. AlphaScreen HP1-beta / biotin-H3K9me3 peptide binding. Potency, µM (titrated, usually from 114 µM), actives largely listed as inhibitors. 0.56% of 390,000 active. AID 540317; also: nearly all actives have a fitted effect of over 70% in size
Target sequence (P83916 whole entry, looked up): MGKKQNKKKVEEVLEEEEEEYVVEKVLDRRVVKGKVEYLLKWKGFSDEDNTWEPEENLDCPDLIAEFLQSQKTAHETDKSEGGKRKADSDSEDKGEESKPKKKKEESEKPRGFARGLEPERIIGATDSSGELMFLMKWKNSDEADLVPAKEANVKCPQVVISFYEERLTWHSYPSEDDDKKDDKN
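Compound inhibition of the preformed complex between 50 nM HP1-beta and 50 nM biotinylated H3K9me3 peptide was read by AlphaScreen. Buffer was PBS pH 7.4 with 0.01% Tween-20. Incubations ran 30 min at room temperature, with 10 ug/mL donor/acceptor beads.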
G9a block = G9a (human) methyltransferase inhibition; Q96KQ7; G9a H3K9 monomethylation, AlphaScreen, 2 h; Potency, µM (series often up to 102 µM), actives largely listed as inhibitors; 8.8% of 350,000 active; AID 504332; also: nearly all actives have a fitted effect of over 75% in size
Target sequence (Q96KQ7 913-1193 limits assumed): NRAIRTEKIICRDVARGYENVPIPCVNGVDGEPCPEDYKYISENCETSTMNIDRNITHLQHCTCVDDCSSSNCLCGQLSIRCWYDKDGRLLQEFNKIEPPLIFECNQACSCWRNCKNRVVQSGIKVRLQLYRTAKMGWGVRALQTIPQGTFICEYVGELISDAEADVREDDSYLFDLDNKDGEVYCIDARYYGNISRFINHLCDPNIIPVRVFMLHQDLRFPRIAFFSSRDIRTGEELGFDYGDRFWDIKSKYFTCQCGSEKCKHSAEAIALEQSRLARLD
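G9a (20 nM) was preincubated 15 min with compound, then reacted 2 h at room temperature with 500 nM biotin-H3K9 peptide and 20 µM SAM. Monomethyl-H3K9 detected by AlphaScreen using anti-H3K9me1 antibody.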
GLS inhibitor = glutaminase GLS (human) inhibition; O94925; GLS enzymatic activity, qHTS titration; AID 624170; Potency, µM (highest dose often 45.5 µM), usual class: inhibitors; 0.21% of 410,000 active
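Glutamate formation by hKGA was monitored fluorometrically using coupled glutamate oxidase, HRP and Amplex Red. Substrate was added as 1 mM L-glutamine solution; incubation was 30 min at RT after an initial read.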
BAZ2B inh = blocks human BAZ2B | AlphaScreen BAZ2B-H3K14Ac peptide displacement | Potency, µM (series often up to 114 µM), most hits filed as inhibitors | 4.4% of 360,000 active; also: nearly all actives have a fitted effect of over 60% in size
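AlphaScreen displacement of biotin-H3(5-23)K14Ac peptide (50 nM final) from BAZ2B (50 nM final) in PBS pH 7.4, 0.01% Tween-20; complex preformed 30 min RT, then compounds (top 110 uM) 30 min RT, beads 20 min dark.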
JMJD2A Tudor = inhibitors of human JMJD2A Tudor domain | AlphaScreen JMJD2A-Tudor / H3K4me3 peptide binding | Potency, µM (series often up to 114 µM), hits mostly inhibitors | 4.4% of 390,000 active | AID 504339; also: nearly all actives have a fitted effect of over 50% in size
Large screens that a line does not name were inactive. Calls follow the shape of the dose curve; as a rule, active = well fitted curve in the direction sought with a large enough effect; inconclusive = small, poorly fitted or top-dose-only effect, or another doubt; inactive = no such curve, though single readings can be large; an effect the other way counts as inactive or inconclusive.

Cc1ccc(CN2C(=NC(=O)CCC(=O)O)SC3CS(=O)(=O)CC32)cc1 (centres undefined)	none (no result: G9a block)
Cn1c(-n2cccc2)c(-c2c(-c3ccccc3)[nH]c3c2c(=O)[nH]c(=O)n3C)c(=O)[nH]c1=O	BAZ2B inh 79.4µM
COc1ccc(-c2n[nH]c(C)c2-c2ccc(Cl)cc2)c(O)c1	JMJD2A Tudor inconclusive
Cc1cccc(N2C(=O)CC(Cn3nc(C)cc3C)C2=O)c1 (centres undefined)	none
O=C1CSC(=Nc2ccccc2)N1Cc1ccccc1	none (no result: BAZ2B inh)
COc1ccc(NC(=O)CSc2nc(O)cc(=O)[nH]2)c(OC)c1	none
Cn1sc(NC(=O)c2ccc(Cl)cc2)nc1=O	G9a block 40µM
COc1cccc(Nc2nc(N)c([N+](=O)[O-])c(NCc3ccccc3)n2)c1	HP1b binding inh inconclusive, G9a block 45µM, BAZ2B inh inconclusive, JMJD2A Tudor inconclusive
CCS(=O)(=O)N1CCN(C(=O)c2ccccc2[N+](=O)[O-])CC1	G9a block inconclusive
COc1cc2[nH]c(=S)n(CC3CCCO3)c(=O)c2cc1OC (centres undefined)	G9a block inconclusive, JMJD2A Tudor 79µM
Cc1cccc(S(=O)(=O)NCCc2cn3ccccc3n2)c1	none
CCc1nnc(NC(=O)C2CCC2)s1	none
COc1ccccc1C(=O)NCC1(c2ccccc2)CCCC1	none
Clc1ccc2c(c1)-c1nnc(Br)n1-c1ccccc1S2	G9a block 10µM
CCOC(=O)N1CCC(NS(=O)(=O)c2cc3c(cc2Br)CCN3C(=O)CC)CC1	none (no result: G9a block, BAZ2B inh)
CCOC(=O)C1CCCN(C(=O)c2cn(CC)c(=O)c3cc(OC)c(OC)cc23)C1 (centres undefined)	none
CCOc1ccc(-n2nc3ccc(NC(=O)COc4ccc(OC)cc4)cc3n2)cc1	G9a block inconclusive
Cc1c(CCC(=O)NCCCn2ccnc2)c(=O)oc2c(C)c3occ(C(C)(C)C)c3cc12	BAZ2B inh 25µM, JMJD2A Tudor inconclusive (no result: G9a block)
CCOC(=O)C1CCN(Cc2c(O)ccc3ccccc23)CC1	G9a block 3.5µM
COC(=O)CCCC1=CC2=CC(=O)C(C)(OC(=O)CCc3ccccc3)C(=O)C2=CO1 (centres undefined)	BAZ2B inh 56µM, JMJD2A Tudor 79µM
CN(C)c1ccc(/C=C(/NC(=O)c2ccccc2)C(=O)N2CCCC2)cc1	G9a block 10µM, GLS inhibitor inconclusive
NC(=O)c1ccc(/C=N/O)nc1	G9a block 3.5µM, BAZ2B inh 32µM, JMJD2A Tudor 18µM
N#C/C(=C\c1ccc(N2CCOCC2)c([N+](=O)[O-])c1)c1nc2ccccc2[nH]1	BAZ2B inh 35µM, JMJD2A Tudor inconclusive
COC(=O)COc1ccc(C2Nc3c(Cl)ccc(C(=O)O)c3C3C=CCC32)cc1 (centres undefined)	HP1b binding inh inconclusive, G9a block 13µM, GLS inhibitor inconclusive, BAZ2B inh 50µM, JMJD2A Tudor 45µM
Cc1ccccc1N1C(=O)c2sc3nc4c(c(=O)n3c2C1=O)CCC4	G9a block 8.9µM, JMJD2A Tudor inconclusive
Oc1ccccc1CNc1ccc2c(c1)OCCO2	G9a block inconclusive, BAZ2B inh inconclusive
O=C1CCN(CCc2ccccc2)CCN1CCSc1ccccc1	none (no result: G9a block)
COc1ccc(CNC(=O)c2ccc3c(c2)N(Cc2ccc(C)cc2)CCS3)cc1	none
O=C(/C=C/c1ccc(O)cc1)c1ccccc1	none (no result: G9a block)
CN(C)CCCNCCCNC(=O)/C(=N\O)c1ccccn1	G9a block 7.9µM, BAZ2B inh 50µM, JMJD2A Tudor inconclusive
Oc1cc2c(cc1O)[C@H]1c3ccc(O)c(O)c3OC[C@@]1(O)C2	HP1b binding inh inconclusive, GLS inhibitor inconclusive, BAZ2B inh 35µM, JMJD2A Tudor 1.3µM
O=C(O)Cn1c(=S)sc2ccccc21	G9a block 71µM, BAZ2B inh 89µM
CCOCCCNC(=O)C(NC(=O)c1ccccc1O)c1ccc(C)cc1 (centres undefined)	G9a block 5.6µM
C#CCOCCOCCOCCNc1nc(N2CCOCC2)nc(N2CCN(C(=O)CCCCCCCCCCNC(=O)[C@@H](CCSC)n3cc(CCO)nn3)CC2)n1	none
C[C@H](NC(=O)/C(C#N)=C/c1ccc(O)c(O)c1)c1ccccc1	G9a block 7.9µM (no result: HP1b binding inh, GLS inhibitor, BAZ2B inh, JMJD2A Tudor)
COc1ccc(Cc2nnc(SCC(=O)N(C)c3ccccc3)o2)cc1	none
COc1ccc(C(c2nnnn2CCc2ccccc2)N2CCN(C3CCCC3)CC2)cc1OC (centres undefined)	G9a block 50µM, BAZ2B inh inconclusive
CCOC(=O)c1sc(NC(=O)CSc2nnc(-c3ccco3)n2CC)c(C(=O)OCC)c1C	G9a block 18µM, BAZ2B inh inconclusive
CCCCn1c(C)csc1=Nc1cccnc1	G9a block inconclusive, BAZ2B inh inconclusive
O=S(=O)(Nc1nc2ccccc2nc1N1CCN(c2ccccc2)CC1)c1ccc(F)cc1	G9a block 50.1µM, BAZ2B inh inconclusive, JMJD2A Tudor inconclusive
COC(=O)c1ccc(NC(=O)c2ccccc2N(C)S(C)(=O)=O)cc1	none
CCc1ccc(NC(=O)Nc2ccc3c(c2)N(C)C(=O)CS3)cc1	none
S=C(Nc1ccc2nc(-c3ccccn3)c(-c3ccccn3)nc2c1)N1CCCCC1	none
Clc1ccc(-c2nnc(-c3ccco3)nc2N2CCCCC2)cc1	G9a block 10µM, BAZ2B inh 50µM, JMJD2A Tudor 45µM
COc1cccc(-c2coc3cc4oc(=O)c(CCC(=O)O)c(C)c4cc23)c1	GLS inhibitor 13µM
O=C(c1ccccc1)C1CC1c1ccccc1 (centres undefined)	none (no result: HP1b binding inh, G9a block, BAZ2B inh, JMJD2A Tudor)
CC1=C(c2ccccc2)[N+](=O)C2(CCCC2)N1[O-]	none
CSc1cccc(NC(=O)c2nnn(CC(=O)Nc3cc(C)cc(C)c3)c2N)c1	GLS inhibitor inconclusive, JMJD2A Tudor 14.1µM
CN1CCN(c2ccc(-c3cccc(NC(=O)COc4ccccc4)c3)nn2)CC1	G9a block inconclusive
COc1ccc(N=Cc2nc(-c3ccco3)oc2O)cc1	G9a block inconclusive
O=C1c2cccc3cccc(c23)C(=O)N1CC1CCN(CC(O)COc2ccc3ccccc3c2)CC1 (centres undefined)	HP1b binding inh inconclusive, G9a block 10µM, BAZ2B inh inconclusive, JMJD2A Tudor 13µM
Cc1ccc2c(c1)NC(=O)C(CC(=O)NCCCN1CCCC1)O2 (centres undefined)	none
Cc1ccc(C)c(OCC(=O)Nc2nonc2NC(=O)COc2cc(C)ccc2C)c1	G9a block 16µM, BAZ2B inh inconclusive
COc1ccccc1-c1sc2ccccc2c1-c1ccc2c(c1)OCO2	none
CCn1c(C(C)NC(=O)c2ccccc2C)n[nH]c1=S (centres undefined)	JMJD2A Tudor inconclusive (no result: G9a block)
COc1ccc(OC)c(NC(=O)Cc2csc(NC(=O)Nc3ccccc3OC)n2)c1	G9a block 45µM, JMJD2A Tudor inconclusive
C#CCOCCOCCOCCNc1nc(N2CCOCC2)nc(N2CCN(C(=O)[C@H]([C@@H](C)CC)n3cc([C@@H](N)CO)nn3)CC2)n1	HP1b binding inh inconclusive, G9a block inconclusive

Bioassay records (PubChem)
